The text below walks through data of PubChem BioAssay (NCATS).

SMILES strings stand for the structures. Inconclusive results are not listed. Unmarked numbers belong to inactive results. The source made the active and inactive calls. Calls follow the shape of the dose curve; as a rule, active = well fitted curve in the direction sought with a large enough effect; inconclusive = small, poorly fitted or top-dose-only effect, or another doubt; inactive = no such curve, though single readings can be large; an effect the other way counts as inactive or inconclusive.

The target of experiment [1] is Rap guanine nucleotide exchange factor 3 (Homo sapiens) (UniProt O95398). In words: Confirmatory qHTS for agonist of cAMP-regulated guanine nucleotide exchange factor 3 (EPAC1) (AID 1645881).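 Also: EPAC1 catalysed release of BODIPY-GDP from Rap1B seen as fluorescence loss; 100% = effect of cAMP agonist control; nearly all actives have a fitted effect of over 75% in size.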
The target of experiment [2] is Rap guanine nucleotide exchange factor 4 (Homo sapiens) (UniProt Q8WZA2). Kind of experiment: Confirmatory qHTS for agonist of cAMP-regulated guanine nucleotide exchange factor 4 (EPAC2) (AID 1645884).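 Also: nucleotide exchange releases bodipy-GDP from Rap1 and this lowers its fluorescence; % is scaled to controls: 0 for no effect and ±100 for the full control effect; nearly all actives have a fitted effect of over 65% in size.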
Experiment [3] has the same target. In words: Confirmatory qHTS for antagonist of cAMP-regulated guanine nucleotide exchange factor 4 (EPAC2) (AID 1645885). Also: nearly all actives have a fitted effect of over 25% in size. Also: potency is read from the fitted curve at half-maximal effect. As to activity change, negative = inhibition: % is scaled to controls: 0 for no effect and ±100 for the full control effect. For orientation: qHTS replaces the single test concentration by a dilution series.
The target in experiment [4] is Rap guanine nucleotide exchange factor 3 (Homo sapiens) (UniProt O95398). In words: Counterscreen qHTS for antagonist of cAMP-regulated guanine nucleotide exchange factor 3 (EPAC1) (AID 1645888).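 Also: fluorescence loss as bound BODIPY-GDP is released from Rap1B; % of control where 0% means no effect.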 The gist of the method:
(§1)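 Measured: fluorescence of BODIPY-GDP bound to Rap1B, which falls as exchange proceeds. Conditions include 50 uM competing GDP, 5 and 30 min reads, and a later cAMP challenge for antagonist detection.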
On the technique in general: Counterscreens check selectivity or assay interference.

Experiment [5] has the same target. In words: Counterscreen qHTS for agonist of cAMP-regulated guanine nucleotide exchange factor 3 (EPAC1) (AID 1645889). Also: % of control where 0% means no effect; nearly all actives have a fitted effect of over 40% in size. The gist of the method: as §1

Chain of Rap guanine nucleotide exchange factor 4 (Homo sapiens) (Q8WZA2 whole entry, looked up): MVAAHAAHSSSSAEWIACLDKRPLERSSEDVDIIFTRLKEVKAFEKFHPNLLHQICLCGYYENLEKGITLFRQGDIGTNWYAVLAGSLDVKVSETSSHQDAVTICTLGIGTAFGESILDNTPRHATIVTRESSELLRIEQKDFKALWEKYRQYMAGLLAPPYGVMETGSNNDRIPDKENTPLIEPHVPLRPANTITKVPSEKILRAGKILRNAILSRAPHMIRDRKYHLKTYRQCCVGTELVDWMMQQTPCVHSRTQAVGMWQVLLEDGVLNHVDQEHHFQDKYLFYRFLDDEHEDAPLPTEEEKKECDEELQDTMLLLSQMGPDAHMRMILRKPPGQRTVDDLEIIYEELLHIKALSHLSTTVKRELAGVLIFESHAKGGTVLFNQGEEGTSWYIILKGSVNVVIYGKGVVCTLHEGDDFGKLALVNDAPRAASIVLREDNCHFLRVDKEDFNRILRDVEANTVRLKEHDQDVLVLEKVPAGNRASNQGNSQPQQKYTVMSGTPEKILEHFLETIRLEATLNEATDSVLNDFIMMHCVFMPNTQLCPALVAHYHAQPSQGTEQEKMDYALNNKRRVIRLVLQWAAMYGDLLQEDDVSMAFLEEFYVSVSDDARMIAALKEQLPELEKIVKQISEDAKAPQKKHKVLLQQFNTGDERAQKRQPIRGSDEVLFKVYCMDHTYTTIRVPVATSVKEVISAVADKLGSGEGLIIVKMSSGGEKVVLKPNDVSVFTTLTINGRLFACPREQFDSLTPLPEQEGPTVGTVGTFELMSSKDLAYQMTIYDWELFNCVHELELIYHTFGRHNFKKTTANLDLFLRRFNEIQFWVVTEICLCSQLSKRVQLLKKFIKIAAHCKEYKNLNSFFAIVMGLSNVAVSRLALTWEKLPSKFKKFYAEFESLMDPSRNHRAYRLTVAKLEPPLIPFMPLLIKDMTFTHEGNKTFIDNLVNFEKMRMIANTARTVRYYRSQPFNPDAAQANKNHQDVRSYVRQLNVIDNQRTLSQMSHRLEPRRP
Chain of Rap guanine nucleotide exchange factor 3 (Homo sapiens) (O95398 whole entry, looked up): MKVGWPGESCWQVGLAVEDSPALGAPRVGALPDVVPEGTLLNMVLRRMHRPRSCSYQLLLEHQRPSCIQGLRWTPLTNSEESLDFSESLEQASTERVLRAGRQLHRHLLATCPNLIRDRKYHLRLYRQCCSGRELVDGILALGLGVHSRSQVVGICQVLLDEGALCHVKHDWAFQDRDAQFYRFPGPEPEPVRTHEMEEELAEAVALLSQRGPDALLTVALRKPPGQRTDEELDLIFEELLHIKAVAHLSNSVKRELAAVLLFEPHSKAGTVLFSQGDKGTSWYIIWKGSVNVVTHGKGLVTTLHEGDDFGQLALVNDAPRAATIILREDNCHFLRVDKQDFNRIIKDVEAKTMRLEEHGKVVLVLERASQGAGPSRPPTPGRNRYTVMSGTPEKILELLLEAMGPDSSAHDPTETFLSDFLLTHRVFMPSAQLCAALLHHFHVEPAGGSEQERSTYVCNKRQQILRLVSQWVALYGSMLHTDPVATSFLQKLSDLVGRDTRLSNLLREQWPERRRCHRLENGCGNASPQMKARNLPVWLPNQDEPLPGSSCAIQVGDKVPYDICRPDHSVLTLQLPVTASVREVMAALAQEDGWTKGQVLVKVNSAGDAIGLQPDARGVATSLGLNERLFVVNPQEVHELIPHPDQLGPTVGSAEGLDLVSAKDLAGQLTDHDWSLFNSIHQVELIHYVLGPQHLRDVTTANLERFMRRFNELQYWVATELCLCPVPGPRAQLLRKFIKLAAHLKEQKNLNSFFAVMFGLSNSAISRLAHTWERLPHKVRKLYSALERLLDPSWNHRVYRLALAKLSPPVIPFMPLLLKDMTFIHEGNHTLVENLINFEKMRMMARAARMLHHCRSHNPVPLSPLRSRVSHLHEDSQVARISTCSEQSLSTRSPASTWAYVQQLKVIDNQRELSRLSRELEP

As to `O=C(O)C(Cc1c[nH]c2ccccc12)NS(=O)(=O)c1ccc2ccccc2c1` (stereo not given), the Potency entry in experiment [1], in experiment [2], in experiment [3], in experiment [4] and in experiment [5] was “inactive” throughout.
Take `Cn1c(/N=C/c2c(O)ccc3ccccc23)nc2ccccc21`: the Potency entry in experiment [1], in experiment [2], in experiment [3], in experiment [4] and in experiment [5] was “inactive” in each case.
In the case of `COc1ccccc1N(CC(=O)Nc1cc(C)on1)S(=O)(=O)c1ccc(Cl)cc1`, the Potency entry in experiment [1] and in experiment [3] was “inactive” each time. Besides, the activation was 2.18% [at 17.1 µM, percent relative to cAMP agonist control] in experiment [2] and 29.1% [at 30.8 µM] in experiment [5]. The activity change, negative = inhibition in experiment [4] is -8.9% [at 30.8 µM].
In the case of `CCOc1ccccc1Cn1c(=O)oc2ccc(C)cc21`, the Potency result in experiment [1], in experiment [2], in experiment [3], in experiment [4] and in experiment [5] was “inactive” each time.
For `COc1cc(/C=C2/SC(=S)N(c3c(C)n(C)n(-c4ccccc4)c3=O)C2=O)ccc1O`, the Potency entry in experiment [1] and in experiment [3] was “inactive” each time. Further, the activation in experiment [2] is 9.4% [at 17.1 µM, percent relative to cAMP agonist control]; in experiment [5], 11.7% [at 30.8 µM]. In experiment [4], the activity change, negative = inhibition is -24.4% [at 30.8 µM].
In the case of `CCOc1ncccc1C(=O)OC(C)C(=O)Nc1ccc(Cl)cn1` (stereo not given), the Potency entry in experiment [1] is “inactive”. In addition, the activation is 7.63% [at 17.1 µM, percent relative to cAMP agonist control] in experiment [2] and 15.5% [at 30.8 µM] in experiment [5]. For the same compound, the Potency in experiment [3] was 0.213 µM (active). For the same compound, the activity change, negative = inhibition in experiment [4] was -16.3% [at 30.8 µM].
Regarding `COc1ccc(C(C)(NC(C)=O)c2nc(-c3cc(F)cc(F)c3)cs2)cc1` (stereo not given), the Potency entry in experiment [1] and in experiment [3] was “inactive” throughout. The activation in experiment [2] was 0% [at 17.1 µM, percent relative to cAMP agonist control]; in experiment [5] it was 15% [at 30.8 µM]. In addition, the activity change, negative = inhibition in experiment [4] was -9.04% [at 30.8 µM].
As to `C[C@@H]1CC=C[C@H]2[C@H]1C(=O)N(Cc1ccccc1)[C@H]2c1ccc(C(F)(F)F)cc1`, the Potency result in experiment [1] and in experiment [3] was “inactive” throughout. For the same compound, the activation in experiment [2] is -4.74% [at 17.1 µM, percent relative to cAMP agonist control]; in experiment [5] it was 7.88% [at 30.8 µM]. Moreover, the activity change, negative = inhibition in experiment [4] was -9.3% [at 30.8 µM].
In the case of `O=C(O)C/C(=C\c1cc(Cl)c2c(c1)OCO2)c1nc2ccccc2s1`, the Potency result in experiment [1] and in experiment [3] was “inactive” each time. Moreover, the activation is -1.81% [at 17.1 µM, percent relative to cAMP agonist control] in experiment [2] and -1.83% [at 30.8 µM] in experiment [5]. Also, the activity change, negative = inhibition in experiment [4] was -1% [at 30.8 µM].
As for `CCCOC(=O)c1c(NC(=O)C2C3C=CC(C3)C2C(=O)O)sc2c1CCC(C)C2` (stereo not given), the Potency entry in experiment [1] and in experiment [3] was “inactive” each time. Besides, the activation was 8.63% [at 17.1 µM, percent relative to cAMP agonist control] in experiment [2] and 40.1% [at 30.8 µM] in experiment [5]. In experiment [4], the activity change, negative = inhibition is 1.23% [at 30.8 µM].
With `Cn1c(=O)c(C(=O)NNC(=O)c2ccccc2Br)c(O)c2ccccc21`, the Potency entry in experiment [1] and in experiment [3] was “inactive” each time. Moreover, the activation was 2.84% [at 17.1 µM, percent relative to cAMP agonist control] in experiment [2] and 8.96% [at 30.8 µM] in experiment [5]. Also, the activity change, negative = inhibition in experiment [4] is -5.21% [at 30.8 µM].
In the case of `COc1ccc(C(C#N)N2CCC(c3ccccc3)=N2)cc1` (stereo not given), the Potency entry in experiment [1], in experiment [2], in experiment [4] and in experiment [5] was “inactive” in each case. Also, the Potency in experiment [3] was 7.57 µM (active).
Turning to `Cc1ccc(NC(=O)CCC(=O)c2cccs2)nc1`, the Potency result in experiment [1] and in experiment [3] was “inactive” in each case. The activation was 3.39% [at 17.1 µM, percent relative to cAMP agonist control] in experiment [2] and 21.4% [at 30.8 µM] in experiment [5]. For the same compound, the activity change, negative = inhibition in experiment [4] was -8.32% [at 30.8 µM].
On to `CC(C)C[C@H]1COCCS(=O)(=O)N1Cc1cccc(Cl)c1`, for which the Potency entry in experiment [1] and in experiment [3] was “inactive” throughout. Besides, the activation is 5.51% [at 17.1 µM, percent relative to cAMP agonist control] in experiment [2] and 2.08% [at 30.8 µM] in experiment [5]. Besides, the activity change, negative = inhibition in experiment [4] is -14.3% [at 30.8 µM].
Consider `CC(C)(C)N1CC(c2nc3ccccc3n2CCOc2ccccc2)CC1=O` (stereo not given), for which the Potency result in experiment [1], in experiment [2], in experiment [3], in experiment [4] and in experiment [5] was “inactive” in each case.
Take `Cc1oc2c(cc(NS(=O)(=O)c3ccc(F)cc3)c3ccccc32)c1C(=O)O`: the Potency entry in experiment [1], in experiment [2], in experiment [4] and in experiment [5] was “inactive” in each case. In experiment [3], the Potency is 75.7 µM (active).
With `CC[C@@H]1CC=C[C@H]2[C@H]1C(=O)N(Cc1ccccc1)[C@H]2c1ccc(C(F)(F)F)cc1`, the Potency entry in experiment [1], in experiment [2], in experiment [3], in experiment [4] and in experiment [5] was “inactive” throughout.
In the case of `CCc1ccc(N=C2NC(=O)/C(=C/c3cc(Br)c(OCC(=O)O)c(OC)c3)S2)cc1`, the Potency result in experiment [1] and in experiment [3] was “inactive” each time. Also, the activation is -6.04% [at 17.1 µM, percent relative to cAMP agonist control] in experiment [2] and 15.5% [at 30.8 µM] in experiment [5]. Besides, in experiment [4], the activity change, negative = inhibition is -19.5% [at 30.8 µM].
Regarding `CC1(C(=O)NS(=O)(=O)c2ccc(Cl)cc2)CCN1C(=O)C1(c2ccccc2)CCCC1` (stereo not given), the Potency result in experiment [1], in experiment [2], in experiment [3], in experiment [4] and in experiment [5] was “inactive” in each case.
For `CC(=O)Nc1ccc(NC(=O)CNC(=O)COc2ccccc2)cc1`, the Potency result in experiment [1] and in experiment [3] was “inactive” throughout. Also, the activation in experiment [2] was 14.1% [at 17.1 µM, percent relative to cAMP agonist control]; in experiment [5], -0.338% [at 30.8 µM]. The activity change, negative = inhibition in experiment [4] was 1.2% [at 30.8 µM].
